Giardia killer – Small Molecules that selectively kill Giardia lamblia: qHTS; Giardia lamblia trophozoite viability; activity change, % at 7.66 µM, hits read low; hit rate 0.15% among 340,000; in the data active = activity change below about -80%; inconclusive = between about -30% and that limit;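 note: parasites exposed to compound for two days anaerobically before the ATP read; % is set by controls: 0 for no effect and ±100 for the full control effect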
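Trophozoites 100 cells/well + cpd; 48 hrs, 37 deg C, anaerobic. ATPLite 1-Step added, 15-30 min RT, luminescence read (ATP-based viability).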
FBPA coupling cs – qHTS Assay for Inhibitors of Fructose-1,6-bisphosphate Aldolase from Giardia Lamblia: Coupling assay counterscreen | coupling enzyme system counterscreen, AmpLite Red fluorescence | activity change, negative = inhibition, % at 58.2 µM, hits read low | hit rate 0.67% among 290,000 | AID 2472, 2010; in the data active = activity change below about -30%; note: % is set by controls: 0 for no effect and ±100 for the full control effect
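Final compound at 57.5 uM, incubated 10 min at RT with coupling enzyme reagent (glyceraldehyde-3-phosphate), then 20 min with substrate and AmpLite Red detection. Fluorescence read at 525/598 nm; tests interference with the coupling assay, not aldolase inhibition.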
uPA generation – qHTS for Inhibitors of Cell Surface uPA Generation | AID 540303, 2011 | cell surface uPA generation assay, qHTS | hit rate 0.31% among 330,000 | Potency, µM (highest dose often 38.3 µM), inactives show top-dose activity change, negative = inhibition, hits mostly inhibitors; active = well fitted inhibition curve with a large enough effect; inconclusive = small, poorly fitted or top-dose-only effect; inactive = no such curve, though single readings can be large or run the other way; tested in mouse RAW 264.7 cells; note: potency is the fitted concentration of half-maximal effect; % is set by controls: 0 for no effect and ±100 for the full control effect; nearly all actives have a fitted effect of over 55% in size
miR-21 act – qHTS Assay for Modulators of miRNAs and/orActivators of miR-21 | HeLa miR-21 FLuc reporter, luciferase, 48 h | Potency, µM (top dose mostly 38.3 µM), for the others: at the top dose activity change, positive = activation, most hits filed as activators | 340,000 tested, under 10 active | AID 2288, 2010;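 note: % of control where 0% means no effect; miR-21 action dims this reporter so a rising signal means less miR-21 action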
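Using DMEM plus 10% FBS, HeLa miR-21-FLuc cells are incubated with test compounds (final up to about 40uM) for 48 hours; firefly luciferase signal is then imaged following reagent-mediated lysis.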
B2AR arrestin – qHTS assay of beta-arrestin-biased ligands of beta2-adrenergic receptor. Beta-2 adrenergic receptor (Homo sapiens), P07550. beta-arrestin recruitment to beta2AR, cell-based reporter. Potency, µM (highest dose often 46.1 µM), without a hit: at the top dose activation, most hits filed as activators. hit rate 0.02% among 330,000;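 note: potency is the fitted concentration of half-maximal effect; 0% = DMSO controls and full agonism = EC100 isoproterenol or metaproterenol; nearly all actives have a fitted effect of over 65% in size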
Target sequence (P07550 whole entry, looked up): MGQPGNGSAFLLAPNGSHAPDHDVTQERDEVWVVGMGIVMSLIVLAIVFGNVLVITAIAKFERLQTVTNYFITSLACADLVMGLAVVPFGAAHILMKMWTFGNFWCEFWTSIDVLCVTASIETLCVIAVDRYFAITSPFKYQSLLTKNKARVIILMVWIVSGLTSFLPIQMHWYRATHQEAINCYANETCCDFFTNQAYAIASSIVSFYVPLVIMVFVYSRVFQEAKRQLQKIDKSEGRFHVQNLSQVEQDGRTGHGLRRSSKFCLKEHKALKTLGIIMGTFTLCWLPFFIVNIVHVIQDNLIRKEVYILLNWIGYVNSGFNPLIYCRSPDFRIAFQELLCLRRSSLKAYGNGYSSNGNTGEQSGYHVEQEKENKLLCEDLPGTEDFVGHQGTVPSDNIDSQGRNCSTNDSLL
GALK inh – qHTS Assay for Inhibitors of Human Galactokinase (GALK) | P51570 | Purified GALK, Kinase-Glo residual ATP luminescence | Potency, µM (top dose mostly 57.5 µM), for the others: at the highest dose activity change, negative = inhibition, usual class: inhibitors | hit rate 0.007% among 270,000 | AID 1868, 2009; note: potency is the fitted concentration of half-maximal effect; % is set by controls: 0 for no effect and ±100 for the full control effect
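Galactose (100 uM) and ATP (35 uM) were turned over by 5 nM GALK for 1 h at RT. Kinase-Glo Plus then converted the remaining ATP into a luminescent signal.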
Numbers without * were called inactive; ? = inconclusive; nt = not tested or not shown; ! = not confirmed by another sample. Only some compounds are listed: those with a hit (about 0.92% of all), similar ones and a draw of the others. Unless noted, calls come from the whole dose curve; as a rule, active = well fitted curve in the direction sought with a large enough effect; inconclusive = small, poorly fitted or top-dose-only effect, or another doubt; inactive = no such curve, though single readings can be large; an effect the other way counts as inactive or inconclusive.

SMILES | Giardia killer | FBPA coupling cs | uPA generation | miR-21 act | B2AR arrestin | GALK inh
Nc1ccc2oc(CCc3ccccc3)nc2c1 | -5.0 | -34.7* | -7.1% | -45.5% | -0.4% | -0.2%
Cc1ccc(-n2c3nc(=O)[nH]c(=O)c-3cc3cc([N+](=O)[O-])ccc32)cc1 | -10.2 | -33.9* | -2.5% | 7.0% | 0.2% | -11.7%
COc1cc(/C=C/C(=O)c2ccc([N+](=O)[O-])o2)ccc1O | -11.8 | nt | ? | nt | -0.1% | nt
Cc1ncc([N+](=O)[O-])n1CCOC(=O)NC(Nc1ccc(F)cc1)C(Cl)(Cl)Cl (stereo unspecified) | ? | -1.0 | 3.4% | 0.9% | 0.0% | -2.5%
CCC1=Nc2cc(C(=O)NCc3ccco3)ccc2Sc2ccccc21 | -4.4 | -0.8 | 3.16µM* | 10.7% | ? | -0.2%
CCC(C)NC(=O)c1ccc2nc(-c3ccco3)c(-c3ccco3)nc2c1 (stereo unspecified) | -9.0 | nt | nt | nt | nt | nt
Cc1cccc(C)c1Nc1c(-c2ccccn2)nc2ccccn12 | 13.2 | -5.5 | 4.47µM* | 24.8% | ? | -0.3%
COc1ccc(C(NC(C)=O)c2cc(Cl)c3cccnc3c2O)cc1 (stereo unspecified) | -16.3 | -5.1 | 6.31µM* | 22.1% | ? | -3.2%
O=C(NC1CCCCCC1)c1ccccc1-c1ccccc1 | 0.0 | 3.3 | 0.4% | 0.0% | -0.1% | -0.8%
CCCSc1oc(-c2ccco2)nc1S(=O)(=O)c1ccccc1 | -21.2 | -35.9* | -19.7% | 2.5% | 0.5% | -1.8%
CCc1cccc(NC(=O)CSc2ncc3c(n2)-c2ccccc2N(Cc2ccccc2C)S3(=O)=O)c1 | nt | nt | nt | -1.0% | nt | nt
NCCc1cnc(-c2cccc(C(F)(F)F)c2)[nH]1 | nt | -4.8 | nt | nt | nt | nt
O=C(Nc1ccc(N2CCOCC2)cc1)Nc1ccc2nc(-c3ccco3)c(-c3ccco3)nc2c1 | 7.3 | -11.2 | nt | 12.5% | -0.9% | -10.6%
CCOc1ccccc1N=NC1C(=O)N(C(N)=S)N=C1C (stereo unspecified) | -13.9 | -0.2 | ? | -5.0% | 1.12µM* | -0.5%
CCCCC1=CC2=CC(=O)C(C)(OC(=O)CC)C(=O)C2=CN1C(CO)CO (stereo unspecified) | 20.9 | -42.3*! | 6.2% | 3.5% | 3.0% | -2.4%
COc1ccc(CCNC(=O)c2ccc3nc(-c4ccco4)c(-c4ccco4)nc3c2)cc1OC | -0.4 | -33.1* | -12.1% | 29.1% | -0.1% | -1.9%
Cn1nc(-c2ccc(Cl)cc2)nc2c(=O)n(C)c(=O)nc1-2 | -102.7* | -76.1* | nt | ? | -0.4% | 1.12µM*
O=c1c2cc(F)ccc2sn1-c1ccc(F)cc1 | -3.8 | nt | -26.1% | nt | 0.3% | nt
CCOC(=O)C1(Cc2ccc(OC)cc2)CCN(C(=O)c2ccc3[nH]ccc3c2)CC1 | -2.5 | -1.4 | 11.2µM* | 3.6% | 0.5% | 0.0%
Cc1cc(Nc2cccc(C(F)(F)F)c2)nc2ccc(NC(=O)c3cncc(Br)c3)cc12 | nt | nt | nt | -6.2% | nt | nt
CCOc1ccccc1C(=O)NC1(C(F)(F)F)C(=O)Nc2c1c(=O)[nH]c(=O)n2-c1ccccc1 (stereo unspecified) | nt | nt | nt | 4.8% | nt | nt
COc1cc(O)c(C(=O)/C=C/c2ccccc2)c(O)c1 | nt | -0.1 | nt | nt | nt | nt
Cc1ccc(/C=N/NC(=O)c2cccc(S(=O)(=O)Nc3ccccc3Cl)c2)s1 | -19.0 | -33.6* | 1.9% | -9.6% | -0.4% | 2.0%
CCN(C(=S)Nc1cc(S(=O)(=O)N2CCOCC2)ccc1Cl)c1cccc2ccccc12 | -2.7 | -93.0* | 5.9% | 3.2% | -1.3% | 1.4%
COCCN(C(=O)COC(=O)C1CCC(C(C)(C)C)CC1)c1c(N)n(Cc2ccccc2)c(=O)[nH]c1=O (stereo unspecified) | 15.5 | nt | 10µM* | nt | -0.2% | nt
SMILES | Giardia killer | FBPA coupling cs | uPA generation | miR-21 act | B2AR arrestin | GALK inh
Nc1ccc(N2CCCCCC2)cc1 | nt | -35.5* | nt | 15.0% | -0.2% | 2.0%
CCOc1ccc2noc3c2c1C(=O)c1ccccc1-3 | 22.8 | -45.5* | 24.6% | -2.3% | 0.0% | 1.6%
COCCCn1[nH]c2c3c(ccc2c1=O)C(=O)c1ccccc1C3=O | -92.7* | -49.2* | -11.0% | -16.8% | -0.3% | -0.5%
OC1C=C2CCN3Cc4cc5c(cc4C(C1O)C23)OCO5 (stereo unspecified) | nt | -4.7 | nt | nt | nt | nt
CCC1=Nc2cc(C(=O)NCc3ccco3)ccc2Sc2ccc(Cl)cc21 | 7.0 | -3.6 | -8.5% | 14.4% | 6.9% | -0.5%
CC(=O)Nc1cc(O)c2nonc2c1O | -3.2 | nt | nt | nt | nt | nt
COc1ccc(-c2nc(-c3ccccc3)c(NC(C)(C)C)o2)cc1 | nt | -0.7 | nt | nt | nt | nt
Cc1cccc(C)c1Nc1c(-c2ccsc2)nc2ccccn12 | nt | nt | nt | 22.7% | nt | nt
C=CC(C)(C)c1[nH]c2ccccc2c1C1=C(O)C(=O)C(c2c[nH]c3c(CC=C(C)C)cccc23)=C(O)C1=O | nt | 8.9 | nt | nt | nt | nt
CCN(CC)C(=O)c1cccc2c1C(=O)c1ccccc1-2 | -18.9 | 2.5 | 0.7% | -4.2% | -0.2% | 0.2%
FC(F)(F)c1cccc(-c2nc3nc(Cl)c(Cl)nc3[nH]2)c1 | -12.6 | -36.1* | ? | 1.0% | 0.3% | -3.1%
S=C(NC1CCCCC1)N1CCN(c2ccccn2)CC1 | 32.9 | -40.6* | -1.8% | -24.6% | 4.9% | 1.3%
O=C(NCCCc1nc2ccccc2n1CCCOc1ccccc1)C1CCCCC1 | 17.2 | nt | nt | nt | nt | nt
COc1ccc2cc(-c3cc(C(=O)O)c4ccccc4n3)ccc2c1 | -105.1* | 6.2 | -17.0% | ? | -0.3% | -4.2%
Cc1cc(C)n(S(=O)(=O)c2ccccc2[N+](=O)[O-])n1 | -86.9* | 0.3 | -2.6% | 7.2% | 0.4% | 4.3%
CCc1ccc(C(=O)c2cn(CC(=O)Nc3ccc(OC)c(OC)c3)c3ccc(C)cc3c2=O)cc1 | nt | nt | nt | 3.6% | nt | nt
O=S(=O)(c1ccc2ccccc2c1)N1CCOCC1 | 13.8 | -1.7 | 5.2% | -0.4% | 0.0% | -1.1%
O=C(O)c1ccnc(C(=O)O)c1 | -21.8 | -72.2* | -1.6% | -0.2% | 0.5% | 3.8%
COc1cccc(N2CCN(C3C(=O)c4ccccc4N3C(C)=O)CC2)c1 (stereo unspecified) | nt | nt | nt | 0.7% | nt | nt
CC(C)(C)C(=O)Nc1ccc2nc(SCC(=O)N3CCCC3)sc2c1 | nt | nt | nt | -6.6% | nt | nt

Screening results: PubChem, National Center for Advancing Translational Sciences (NCATS)
